High-throughput results deposited in PubChem by National Center for Advancing Translational Sciences (NCATS).
BAZ2B inh = qHTS Assay for Inhibitors of BAZ2B; AlphaScreen BAZ2B-H3K14Ac peptide displacement; AID 504333, 2011; Potency, µM (titrated, usually from 114 µM), inactives show at the top dose activity change, negative = inhibition, usual class: inhibitors; 4.4% of 360,000 active; further: on the % scale 0 is the no-effect control and ±100 the full control effect; nearly all actives have a fitted effect of over 60% in size
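AlphaScreen displacement: compounds (up to 110uM) incubated 30 min at room temperature with a preformed 50 nM BAZ2B/50 nM biotinylated H3K14Ac peptide complex in PBS pH 7.4 with Tween-20. Donor and acceptor beads at 10 ug/mL final added, 20 min light-protected before reading.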
HP1b chromo inh = HTS for Inhibitors of HP1-beta Chromodomain Interactions with Methylated Histone Tails | Chromobox protein homolog 1 (Homo sapiens), P83916 | AlphaScreen HP1-beta / biotin-H3K9me3 peptide binding | Potency, µM (doses to about 114 µM), for the others: at the top dose activity change, negative = inhibition, hits mostly inhibitors | 0.56% of 390,000 active; further: nearly all actives have a fitted effect of over 70% in size
Target sequence (P83916 whole entry, looked up): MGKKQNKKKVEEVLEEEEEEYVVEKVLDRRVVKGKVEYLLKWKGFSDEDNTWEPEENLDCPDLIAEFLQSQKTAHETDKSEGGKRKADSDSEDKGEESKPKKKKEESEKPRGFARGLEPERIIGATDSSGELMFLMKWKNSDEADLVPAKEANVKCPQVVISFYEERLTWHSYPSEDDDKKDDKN
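Compound inhibition of the preformed complex between 50 nM HP1-beta and 50 nM biotinylated H3K9me3 peptide was read by AlphaScreen. Buffer was PBS pH 7.4 with 0.01% Tween-20. Incubations ran 30 min at room temperature, with 10 ug/mL donor/acceptor beads.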
Sfp inh = qHTS Assay for Inhibitors of Bacillus subtilis Sfp phosphopantetheinyl transferase (PPTase); Potency, µM, for inactives: largest response in the series, negative = inhibition, hits mostly inhibitors; AID 1490, 2009; Biochemical Sfp PPTase activity, qHTS; 4'-phosphopantetheinyl transferase ffp (Bacillus subtilis), Q9F4F7; 3.5% of 310,000 active;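 further: the enzyme is Sfp with the accession as filed and its product quenches rhodamine fluorescence; 0% = enzyme reaction without inhibitor and -100% = no enzyme wells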
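With Hepes-Na pH 7.6 buffer containing 10 mM MgCl2, Sfp (15 nM) modified BHQ-2-YbbR (12.5 uM) using rhodamine-CoA (5 uM). Two reads 30 minutes apart at 525/598 nm yielded each well's rate.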
JMJD2A Tudor inh = qHTS Assay for Inhibitors of JMJD2A-Tudor Domain | Lysine-specific demethylase 4A (Homo sapiens), O75164 | AlphaScreen JMJD2A-Tudor / H3K4me3 peptide binding | Potency, µM (titrated, usually from 114 µM), without a hit: top-dose activity change, negative = inhibition, usual class: inhibitors | 4.4% of 390,000 active | AID 504339, 2011; further: on the % scale 0 is the no-effect control and ±100 the full control effect; nearly all actives have a fitted effect of over 50% in size
G9a block = qHTS Assay for Inhibitors of Histone Lysine Methyltransferase G9a; AID 504332, 2011; G9a H3K9 monomethylation, AlphaScreen, 2 h; Histone-lysine N-methyltransferase EHMT2 (Homo sapiens), Q96KQ7; 8.8% of 350,000 active; Potency, µM (highest dose often 102 µM), without a hit: top-dose activity, negative = inhibition, actives largely listed as inhibitors; further: on the % scale 0 is the no-effect control and ±100 the full control effect; nearly all actives have a fitted effect of over 75% in size
Target sequence (Q96KQ7 913-1193 limits assumed): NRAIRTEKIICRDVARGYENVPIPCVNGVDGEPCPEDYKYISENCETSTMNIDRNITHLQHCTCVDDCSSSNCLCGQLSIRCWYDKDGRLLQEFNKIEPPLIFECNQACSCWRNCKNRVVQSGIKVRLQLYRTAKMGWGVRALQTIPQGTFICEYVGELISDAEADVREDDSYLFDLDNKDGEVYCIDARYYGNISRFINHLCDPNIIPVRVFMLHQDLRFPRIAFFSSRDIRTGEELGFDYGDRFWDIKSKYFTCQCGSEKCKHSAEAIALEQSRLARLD
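G9a (20 nM) was preincubated 15 min with compound, then reacted 2 h at room temperature with 500 nM biotin-H3K9 peptide and 20 µM SAM. Monomethyl-H3K9 detected by AlphaScreen using anti-H3K9me1 antibody.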
Starred values were filed as active, the others as inactive; ? = inconclusive; / = not tested or not shown; [ ] = remark or other dose. Rows were chosen to be rich in hits. Some 12% of all compounds tested hit in one or more screens of this group. The call rests on the fitted dose curve; in most records, active means well fitted curve in the direction sought with a large enough effect; inconclusive means small, poorly fitted or top-dose-only effect, or another doubt; inactive means no such curve, though single readings can be large; an effect the other way counts as inactive or inconclusive. Potency means the concentration at half of the fitted maximal effect.

SMILES | BAZ2B inh | HP1b chromo inh | Sfp inh | JMJD2A Tudor inh | G9a block
Brc1ccc(OCCOCCN2CCOCC2)cc1 | -3% | 8% | 12% | -12% | -40%[12.7 µM]
CCOC(=O)c1c(-c2ccccc2)csc1NC(=S)N(CC)CC | 4% | 15% | -3% | 18% | 22µM*
COc1ccc(C(=O)CSc2nnc(-c3ccccn3)n2Cc2ccco2)cc1 | ? | 13% | ? | ? | ?
CCCCCC/C=C/c1ccc(OC)c(C2C3C=CCC(C)C3C(=O)N2Cc2ccccc2)c1 (stereo not drawn) | / | 46% | 5% | 7% | /
Cc1ccc(C(=O)NCCSc2c(C)[nH]c3ccccc23)cc1[N+](=O)[O-] | ? | 4% | -11% | ? | 50µM*
CC1=NN(C(N)=S)C(=O)C1N=Nc1c(Cl)cc([N+](=O)[O-])cc1Cl (stereo not drawn) | 40µM* | ? | -1% | 28µM* | 25µM*
CCn1cnc2cc(NCc3ccc(OC)cc3)ccc21 | ? | 2% | -7% | -35% | 8.9µM*
Cc1cn2c(=O)cc(COc3ccc(NC(=O)c4ccccc4C)cc3)nc2s1 | 3% | 58% | / | -22% | 20%[59 µM]
Cc1nc2ccccn2c1-c1csc(Nc2cccc(C(=O)O)c2)n1 | -10% | 11% | 79µM* | -20% | 45µM*
Cc1cc(C)cc(NC(=O)CSc2nnc(CNC(=O)c3ccco3)o2)c1 | -18% | 14%[57 µM] | 9% | -17% | 2%
Cn1c(=O)c2c(ncn2CC(=O)N/N=C/C=C/c2ccco2)n(C)c1=O | -10% | 3% | 14µM* | -17% | /
CCC(CC)c1nnc(NC(=O)c2ccco2)s1 | -19% | -19% | ? | -11% | 45µM*
O=C(CSc1nnc(-c2ccccn2)n1Cc1ccco1)c1ccccc1 | ? | 7% | -15% | ? | 40µM*
CCC(=O)Nc1ccc(S(=O)(=O)Nc2nccs2)cc1 | ? | 48% | 9% | -8% | /
Cc1ccc(NC(=O)N2CC3CCCN3c3ccccc32)c(C)c1 (stereo not drawn) | 7% | ? | / | 50µM* | -4%[59 µM]
Oc1ccc2oc3c(c2c1C=NCc1ccncc1)CCCC3 | 70% | 31% | 50µM* | -6% | 71µM*
COC(=O)c1ccc2nc3c(cc2c1)[C@@H]1CCN2C(=O)CCC[C@H](C3)[C@H]12 | / | 34% | / | 1% | /
CCCCN(C(=O)c1cc(CC)c(C)s1)c1c(N)n(CC(C)C)c(=O)[nH]c1=O | -26% | 33% | 8% | -7% | -3%
C=CCNC(=S)NS(=O)(=O)c1cccs1 | -24% | -11% | 22µM* | -28% | 18µM*
COc1cccc(N2CC(NC(=O)c3ccc(S(=O)(=O)N4CCCC4)cc3)CC2=O)c1 (stereo not drawn) | 0% | 22% | / | -9% | -2%[59 µM]
CN1CCN(CCCCOc2ccc(Br)cc2)CC1 | 56µM* | ? | -33% | 20µM* | 4.5µM*
Cc1oc(-c2ccc(Cl)cc2)nc1CSc1nnc(C)n2c1cc1sccc12 | -13% | 29% | / | 0% | -2%[59 µM]
CC1(c2ccc(Cl)cc2)NC(=O)N(CC(=O)NC2CCCCC2)C1=O (stereo not drawn) | / | 7%[57 µM] | / | -19% | /
COCCN=c1scc(-c2ccco2)n1/N=C/c1ccc(O)c(O)c1O | 7.9µM* | 7.9µM* | -93% | 32µM* | 10µM*
COC(=O)C1=NN(N=O)C2(CC(=O)N(c3cc(C)cc(C)c3)C2=O)C1 (stereo not drawn) | -2% | 36% | -23% | ? | 14µM*
SMILES | BAZ2B inh | HP1b chromo inh | Sfp inh | JMJD2A Tudor inh | G9a block
CCN(c1ccccc1)S(=O)(=O)c1ccc(OC)c(NC(=O)c2ccccc2OC)c1 | -1% | 20% | / | -14% | -17%
O=C(CSc1nc2ccc([N+](=O)[O-])cc2[nH]1)NC1CCCCCC1 | 2% | -2% | 23% | -31% | 45µM*
C=C1c2ccccc2O[C@H](C(=O)OCC)[C@H]1OC | / | 74% | / | 10% | /
CCCCc1nn2c(=O)cc(COC(=O)COc3ccc(C)cc3)nc2s1 | -17% | 41% | / | -16% | 2%[59 µM]
COc1cccc(N/N=C/c2cccc(Br)c2O)c1 | ? | ? | 2% | -31% | 2.2µM*
c1ccc(CNCCNCc2ccccc2)cc1 | / | / | 1% | / | -34%[12.7 µM]
Cc1ccc(OCC(=O)N/N=C/C=C/c2ccco2)c(Br)c1 | -29% | -10% | 50µM* | ? | 45µM*
COc1ccc(-c2nc3cccc(C)n3c2NCc2ccco2)cc1OC | 50µM* | -16% | -1% | ? | 45µM*
O=C(NCc1ccc(C(F)(F)F)cc1)C12CN(Cc3ccccc3)CC1C(c1cccc([N+](=O)[O-])c1)=NO2 (stereo not drawn) | -24% | 5% | 14% | -24% | ?
CC1CCC(C(C)C)C(OC(=O)CSc2nccc(=O)[nH]2)C1 (stereo not drawn) | -2% | 26% | -18% | 2% | 7%
CCOC(=O)CSc1nnc(-c2ccco2)n1-c1ccccc1 | -5% | 28% | 35µM* | -12% | ?
Cc1cc(Br)ccc1OCCCCNCCO | ? | ? | -16% | 3.2µM* | /
O=C(NCCc1ccccc1)c1cnc2ccccc2n1 | 10% | 19% | 3% | -19% | 25%
Cc1[nH]c2ccccc2c1-c1csc(NC(=O)CSCC(=O)O)n1 | -32% | 16% | -10% | -14% | ?
CCCCC[C@]12Cc3ccccc3C(O1)c1c(cc(C)oc1=O)O2 | 3%[22.9 µM] | / | 5% | / | /
O=C(/C=C/c1ccccc1Cl)NCc1ccccc1 | -6% | 5% | 1% | -1% | 35%[0.501 µM]
Cc1cccc(OCC(=O)Nc2ccc(N3CCN(C(=O)c4ccco4)CC3)cc2)c1 | -38% | 0% | -4% | -33% | 79µM*
CCCCNc1cc(C(=O)O)cc(S(N)(=O)=O)c1Oc1ccccc1 | -3% | 48% | 8% | -6% | -7%[59 µM]
CCOc1ccccc1NC(=O)CCc1c(C)nc2c3cccnc3nn2c1C | 2% | 35% | / | 7% | 9%[59 µM]
CCOCCCNC(=O)c1ccc2c(=O)n(CCc3ccccc3)c(=O)[nH]c2c1 | 1% | 30% | / | 3% | 0%[59 µM]
O=C1/C(=C\c2cccs2)CCC/C1=C/c1cccs1 | / | / | -9% | / | ?
N#CCCN(Cc1ccccc1)C(=S)Nc1ccccc1 | 9% | ? | 6% | -26%[57.1 µM] | 5%[59 µM]
O=C(O)c1ccc(NC(=S)NC2CCCCC2)cc1 | 6% | 11% | ? | -19% | 11%[59 µM]
